# Laboratory results from the supplement of paper PMC8387472.
# Legend:
# Assay in all cases: fraction of edited reads among all mapped reads; higher = more Cas9 editing
# Settings in all cases: mESC; 2uM; 72 h treatment, harvest day 5
# [1] = compound: Cc1cc(C)nc(SCC(=O)Nc2ncc(Cc3cccc4ccccc34)s2)n1
# [2] = compound: Cc1ccc(C(=O)NCCCCCC(=O)Nc2ccccc2N)cc1
# [3] = compound: Cc1cccc(CC(=O)N2CCc3c2ccc(-c2cn(C)c4ncnc(N)c24)c3F)n1
# [4] = compound: NC(=O)c1ccc2nc(-c3ccc(Oc4ccc(Cl)cc4)cc3)[nH]c2c1 [Chk 2 inhibitor II (BML-277)]
# Tucidinostat (Chidamide) = compound: Nc1cc(F)ccc1NC(=O)c1ccc(CNC(=O)/C=C/c2cccnc2)cc1 [Tucidinostat (Chidamide)]
# Pemetrexed = compound: Nc1nc2[nH]cc(CCc3ccc(C(=O)N[C@@H](CCC(=O)O)C(=O)O)cc3)c2c(=O)[nH]1 [Pemetrexed]
# [5] = compound: Nc1ncnc2c1c(-c1cnc3[nH]ccc3c1)nn2C1CCCC1
# [6] = compound: O=C(c1cccc(Cl)c1F)N1CCN(Cc2cccc(Nc3nccs3)n2)CC1
# Kenpaullone = compound: O=C1Cc2c([nH]c3ccc(Br)cc23)-c2ccccc2N1 [Kenpaullone]
# Genistein = compound: O=c1c(-c2ccc(O)cc2)coc2cc(O)cc(O)c12 [Genistein]
Target,fraction of edited reads among all mapped reads [1],fraction of edited reads among all mapped reads [2],fraction of edited reads among all mapped reads [3],fraction of edited reads among all mapped reads [4],fraction of edited reads among all mapped reads (Tucidinostat (Chidamide)),fraction of edited reads among all mapped reads (Pemetrexed),fraction of edited reads among all mapped reads [5],fraction of edited reads among all mapped reads [6],fraction of edited reads among all mapped reads (Kenpaullone),fraction of edited reads among all mapped reads (Genistein)
"0.0 (DMSO control at this site: 1-bp insertion 0.463, MH deletion 0.339, edited 0.14) AGGATTACCGAGACCTACGCGAACCGAAATCGCTGTCCGGTGCGCAAGCAGGGCTGGCGTC",0.241,0.152,0.222,0.17,0.139,0.149,0.173,0.122,0.329,0.187
15.0 GCGCCTCCAATGACCCAGTGGGATCCTACTCCATAATGGGATCCTGGGGATTCCTCGCTCC,0.136,0.0776,–,–,0.0802,–,–,–,–,0.132
"16.0 (DMSO control at this site: 1-bp insertion 0.172, MH deletion 0.29, edited 0.05) CGGACTGCACACATGGGTAGGATCGTGCACGCGAGGTAGGATCGTGCACGCGAAGTTATTC",0.0974,0.052,0.0804,0.0597,0.0541,0.0594,0.0586,0.043,0.128,0.0716
"5.0 (DMSO control at this site: 1-bp insertion 0.214, MH deletion 0.567, edited 0.105) CGCTGACCCGAGACCTACGCGAACCGAAATCGGCGACCGGTGCGCAAGCAGGGCTGGCGTC",0.215,0.121,0.171,0.149,0.108,0.124,0.116,0.0928,0.248,0.157
"17.0 (DMSO control at this site: 1-bp insertion 0.112, MH deletion 0.348, edited 0.058) CCATAGCGCGATAAATATGACGGCTCATCCTGTATGACGGCTCATCCTGTATCAACTGTCC",0.123,0.0669,0.086,0.0753,0.0619,0.0836,0.0703,0.0546,0.184,0.0864
"47.0 (DMSO control at this site: 1-bp insertion 0.095, MH deletion 0.585, edited 0.118) GAGTGGTCCCGAGCCAGGAACTGTGTGTGTTGCAGGGGGGCAGTAACTCCCCAACTCCCTC",0.199,0.123,0.171,0.143,0.0948,0.12,0.129,0.0848,0.244,0.148
"1.0 (DMSO control at this site: 1-bp insertion 0.521, MH deletion 0.323, edited 0.141) GTGTCACAGTGCACGAGTGACGGGATAATGTGCTGACAGGTAATTGATAGGCTTCCAACTT",0.243,0.141,0.218,0.174,0.14,0.132,0.176,0.112,0.33,0.159
"19.0 (DMSO control at this site: 1-bp insertion 0.121, MH deletion 0.101, edited 0.057) TCTGCAGGGGTCGGAACCCGGGGGCTAGGGCTATCCCGGGGGCTAGGGCTATTAGCGAACC",0.112,0.0637,0.0933,0.0726,0.0662,0.0698,0.0701,0.0542,0.141,0.0811
"35.0 (DMSO control at this site: 1-bp insertion 0.01, MH deletion 0.72, edited 0.098) CCACTTTTAGAGAGGGTGAAAATCATCAGTTATCATCAGGGCAACAAATTGCTTTCTCCTA",0.179,0.117,0.147,0.122,0.0981,0.104,0.108,0.0696,0.209,0.151
"28.0 (DMSO control at this site: 1-bp insertion 0.035, MH deletion 0.77, edited 0.142) TGGTTCTTCCTTTGTAGAGAGTGTTCATCTGGGAATCTGGGACTTGGATGAGACAATCATT",0.267,0.152,0.212,0.19,0.126,0.14,0.153,0.11,0.297,0.198
"22.0 (DMSO control at this site: 1-bp insertion 0.573, MH deletion 0.229, edited 0.045) CTGATGGTTGAAGGATTTAGCCGGGGTCCTAGACGCCGGGGTCCTAGACGAAAGGGCCACG",0.0884,0.0476,0.0695,0.0586,0.0454,0.056,–,0.0278,0.117,0.0556
"3.0 (DMSO control at this site: 1-bp insertion 0.109, MH deletion 0.149, edited 0.09) TGCTAGCGCCCCCACAAAGCGGACCAGCCAGCACTATAGGGAATAAGGCCAACTTGCACCC",0.162,0.0928,0.145,0.126,0.0815,0.12,0.0841,0.0816,0.193,0.13
"26.0 (DMSO control at this site: 1-bp insertion 0.518, MH deletion 0.262, edited 0.026) AGGGCGCGCCCCACGCACTCTGCGGCAAGTCCCTCTGCGGCAAGTCCTCGGCCCGGAAGAC",0.0413,0.0319,0.0384,0.0384,0.0295,0.0225,0.0266,0.0221,0.0413,0.0338
23.0 AGAACAAAGCGCTCATATAACGATATGGGGGGTTATGGGGGGTTGAATTGCTTCAGCACGA,–,–,–,–,–,–,–,0.94,–,–
21.0 CGATTGAGAGTCAAACGGGCCAGAAAACTCCGGGAACGGGCCAGAAAACTCCGGGGCATGG,0.198,0.121,–,0.14,0.116,0.124,0.103,–,0.273,0.136
"25.0 (DMSO control at this site: 1-bp insertion 0.017, MH deletion 0.774, edited 0.143) GGGCCTGAATGGTGTGGACATCTACTCGCTGGTGAGCTGGTGACTGAAAACATTCAGTGGC",0.278,0.159,0.228,0.194,0.14,0.16,0.15,0.109,0.31,0.203
"33.0 (DMSO control at this site: 1-bp insertion 0.008, MH deletion 0.771, edited 0.112) CATTAAGAGCAGCTGCCGGCCCCCAAGTGGACAGAGCTGGCCCTGCTGATTCAACAGTGCA",0.187,0.109,0.168,0.147,0.108,0.111,0.108,0.0838,0.237,0.146
"42.0 (DMSO control at this site: 1-bp insertion 0.145, MH deletion 0.655, edited 0.132) GGGCTAAACCTATGAGCACAGTAGAACTAAGGGTGGGTGGTGTAGCTAAAGAACTTGACCA",0.241,0.15,0.193,0.167,0.115,0.127,0.135,0.107,0.251,0.18
"18.0 (DMSO control at this site: 1-bp insertion 0.114, MH deletion 0.789, edited 0.094) GCGCAAGTGCATAAGTTTTTCTTAAGGCGTGCCTTTAAGGCGTGCCTTTGTCGGTCCTGGA",0.155,0.0986,0.121,0.106,0.0855,0.0951,0.0956,0.0736,0.162,0.131
